Results on one sequence are retold here after article PMC7862700, “An all-to-all approach to the identification of sequence-specific readers for epigenetic DNA modifications on cytosine”.

Holding throughout (assay): DAPPL (digital affinity profiling via proximity ligation, sequencing); 10 mM Tris-HCl pH 7.5, 50 mM NaCl, 1 mM DTT, 4% glycerol, room temperature, 30 min; GST-TFs on glutathione beads, 16-mer random dsDNA library, 0.1% formaldehyde crosslink after washing; high values mean tight binding
Assay [1] deals with T1, FEV (Homo sapiens, UniProt Q99581 1-238).
T1 sequence: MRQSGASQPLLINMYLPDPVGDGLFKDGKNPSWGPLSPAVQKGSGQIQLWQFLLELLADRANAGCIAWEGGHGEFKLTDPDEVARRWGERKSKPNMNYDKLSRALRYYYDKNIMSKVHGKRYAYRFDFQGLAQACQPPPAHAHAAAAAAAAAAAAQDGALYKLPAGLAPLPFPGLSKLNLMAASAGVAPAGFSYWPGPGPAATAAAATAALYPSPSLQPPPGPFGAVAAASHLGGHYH
As to conditions: protein: recombinant; tags: N-terminal GST; dsDNA, one strand shown. In a few lines:
(§1)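 Human transcription factors were made in yeast as GST fusions, captured on glutathione beads and barcoded with DNA. With a tag-only sample included, the pool was incubated with 200 nmole of a random double-stranded 16-mer DNA library in Tris/NaCl/DTT/glycerol buffer at room temperature for 30 min, then crosslinked with 0.1% formaldehyde after washing, ligated by proximity, amplified and sequenced. For binding signal, each hexamer's read frequency for a factor is divided by its frequency for the tag-only sample.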

Assay [2] has as its target ETV5 (Homo sapiens, UniProt P41161 1-510). The conditions noted are these: protein: recombinant; tags: N-terminal GST; dsDNA, one strand shown. In outline:
as §1

The target of assay [3] is HSF1 (Homo sapiens, UniProt Q00613 1-529). The conditions noted are these: protein: recombinant; tags: N-terminal GST; chain copies: 3; dsDNA, one strand shown. In a few lines:
as §1

Assay [4] concerns the target T2, SPIC (Homo sapiens, UniProt Q8N5J4 1-248).
T2 sequence: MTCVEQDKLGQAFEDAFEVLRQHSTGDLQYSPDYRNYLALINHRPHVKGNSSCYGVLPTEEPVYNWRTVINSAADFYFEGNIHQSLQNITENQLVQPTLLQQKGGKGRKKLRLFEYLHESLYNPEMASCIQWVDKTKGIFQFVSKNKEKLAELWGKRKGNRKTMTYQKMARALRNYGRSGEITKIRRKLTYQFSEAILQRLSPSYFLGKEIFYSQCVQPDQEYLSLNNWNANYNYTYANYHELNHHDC
The conditions noted are these: protein: recombinant; tags: N-terminal GST; dsDNA, one strand shown. In outline:
as §1

Assay [5] concerns the target ELF4 (Homo sapiens, UniProt Q99607 1-663). As to conditions: protein: recombinant; tags: N-terminal GST; dsDNA, one strand shown. In a few lines: as §1
Assay [6] has as its target T3, ELK4 (Homo sapiens, UniProt P28324-2 1-405).
T3 sequence: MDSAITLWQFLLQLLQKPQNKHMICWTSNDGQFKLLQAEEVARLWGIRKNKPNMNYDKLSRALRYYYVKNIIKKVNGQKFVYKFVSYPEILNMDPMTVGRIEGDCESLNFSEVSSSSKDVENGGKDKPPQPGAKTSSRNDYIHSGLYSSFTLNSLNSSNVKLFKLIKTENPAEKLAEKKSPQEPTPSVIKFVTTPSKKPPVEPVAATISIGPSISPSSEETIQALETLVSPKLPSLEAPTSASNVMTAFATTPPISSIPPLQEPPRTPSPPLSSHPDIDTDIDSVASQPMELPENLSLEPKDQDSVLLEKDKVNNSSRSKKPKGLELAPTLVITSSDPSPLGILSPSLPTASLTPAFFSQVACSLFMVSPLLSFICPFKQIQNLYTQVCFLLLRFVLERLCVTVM
The conditions noted are these: protein: recombinant; tags: N-terminal GST; dsDNA, one strand shown. In a few lines:
as §1

Assay [7] addresses T4, ETV2 (Homo sapiens, UniProt O00321 1-342).
T4 sequence: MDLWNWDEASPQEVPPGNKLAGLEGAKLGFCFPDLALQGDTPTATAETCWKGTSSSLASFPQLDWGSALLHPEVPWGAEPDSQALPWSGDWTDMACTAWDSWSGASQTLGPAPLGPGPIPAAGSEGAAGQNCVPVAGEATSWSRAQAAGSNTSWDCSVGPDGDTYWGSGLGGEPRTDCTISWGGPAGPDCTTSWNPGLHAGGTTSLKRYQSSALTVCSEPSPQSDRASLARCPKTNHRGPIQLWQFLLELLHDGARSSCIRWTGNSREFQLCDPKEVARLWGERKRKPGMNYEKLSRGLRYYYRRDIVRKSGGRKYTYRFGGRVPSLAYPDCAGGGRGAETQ
As to conditions: protein: recombinant; tags: N-terminal GST; dsDNA, one strand shown. In a few lines:
as §1

The target of assay [8] is T5, ELF3 (Homo sapiens, UniProt P78545 1-371).
T5 sequence: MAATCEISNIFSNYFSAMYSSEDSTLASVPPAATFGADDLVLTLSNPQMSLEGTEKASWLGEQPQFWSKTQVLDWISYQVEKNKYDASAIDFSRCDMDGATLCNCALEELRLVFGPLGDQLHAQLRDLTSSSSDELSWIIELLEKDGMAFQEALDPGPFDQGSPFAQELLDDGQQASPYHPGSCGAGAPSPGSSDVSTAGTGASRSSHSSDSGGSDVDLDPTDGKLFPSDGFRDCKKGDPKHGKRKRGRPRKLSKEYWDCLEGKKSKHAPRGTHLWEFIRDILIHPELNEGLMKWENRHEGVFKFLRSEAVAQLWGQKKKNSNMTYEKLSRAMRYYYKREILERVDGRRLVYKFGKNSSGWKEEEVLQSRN
The conditions noted are these: protein: recombinant; tags: N-terminal GST; dsDNA, one strand shown. In a few lines: as §1

For assay [9], the target named is CRX (Homo sapiens, UniProt O43186 1-299). The conditions noted are these: protein: recombinant; tags: N-terminal GST; dsDNA, one strand shown. In outline:
as §1

In assay [10] the target is ETV1 (Homo sapiens, UniProt P50549 1-477). As to conditions: protein: recombinant; tags: N-terminal GST; dsDNA, one strand shown. In a few lines: as §1
Sequence of ETV1 (P50549 whole entry): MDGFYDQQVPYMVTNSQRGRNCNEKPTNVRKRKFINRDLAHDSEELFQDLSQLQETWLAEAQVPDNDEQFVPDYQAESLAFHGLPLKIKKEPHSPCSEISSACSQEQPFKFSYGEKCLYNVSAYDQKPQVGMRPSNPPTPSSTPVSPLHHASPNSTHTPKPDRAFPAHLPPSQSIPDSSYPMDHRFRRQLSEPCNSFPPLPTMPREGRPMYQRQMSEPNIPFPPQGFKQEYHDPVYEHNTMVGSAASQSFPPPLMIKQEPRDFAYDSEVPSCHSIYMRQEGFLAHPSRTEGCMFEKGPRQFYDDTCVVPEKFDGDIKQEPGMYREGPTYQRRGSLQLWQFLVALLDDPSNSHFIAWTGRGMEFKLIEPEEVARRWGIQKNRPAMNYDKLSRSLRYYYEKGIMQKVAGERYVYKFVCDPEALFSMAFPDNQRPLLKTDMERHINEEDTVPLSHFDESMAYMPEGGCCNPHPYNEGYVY
Assay [11] deals with T6, ERF (Homo sapiens, UniProt P50548 1-548).
T6 sequence: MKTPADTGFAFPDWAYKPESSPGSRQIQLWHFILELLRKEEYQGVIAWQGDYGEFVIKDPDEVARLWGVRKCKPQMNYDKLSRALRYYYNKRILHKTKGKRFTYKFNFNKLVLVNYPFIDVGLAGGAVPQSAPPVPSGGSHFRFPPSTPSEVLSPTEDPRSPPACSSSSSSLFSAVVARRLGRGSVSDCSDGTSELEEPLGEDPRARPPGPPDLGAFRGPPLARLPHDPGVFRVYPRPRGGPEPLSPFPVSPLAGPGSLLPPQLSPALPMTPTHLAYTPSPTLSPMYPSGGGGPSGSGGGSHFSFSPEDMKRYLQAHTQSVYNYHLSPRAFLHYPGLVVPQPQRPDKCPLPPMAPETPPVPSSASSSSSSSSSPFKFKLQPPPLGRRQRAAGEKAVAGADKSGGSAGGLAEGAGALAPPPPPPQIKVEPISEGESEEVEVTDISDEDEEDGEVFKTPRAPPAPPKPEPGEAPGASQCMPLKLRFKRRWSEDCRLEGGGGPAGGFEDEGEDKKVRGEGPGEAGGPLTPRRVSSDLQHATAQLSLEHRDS
As to conditions: protein: recombinant; tags: N-terminal GST; dsDNA, one strand shown. In a few lines: as §1

The target in assay [12] is T7, ETV3L (Homo sapiens, UniProt Q6ZN32 1-361).
T7 sequence: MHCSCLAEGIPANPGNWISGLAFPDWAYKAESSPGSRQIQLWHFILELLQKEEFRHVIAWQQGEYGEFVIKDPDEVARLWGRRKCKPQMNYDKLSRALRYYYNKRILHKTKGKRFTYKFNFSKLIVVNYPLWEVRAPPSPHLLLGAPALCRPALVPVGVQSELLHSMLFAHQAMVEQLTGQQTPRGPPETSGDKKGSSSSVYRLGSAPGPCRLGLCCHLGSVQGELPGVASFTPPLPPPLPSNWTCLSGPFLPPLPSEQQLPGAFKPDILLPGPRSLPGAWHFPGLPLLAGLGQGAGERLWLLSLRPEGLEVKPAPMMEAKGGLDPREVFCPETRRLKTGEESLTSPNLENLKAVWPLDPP
The conditions noted are these: protein: recombinant; tags: N-terminal GST; dsDNA, one strand shown. In a few lines:
as §1

The target in assay [13] is T8, ETS2 (Homo sapiens, UniProt P15036 1-469).
T8 sequence: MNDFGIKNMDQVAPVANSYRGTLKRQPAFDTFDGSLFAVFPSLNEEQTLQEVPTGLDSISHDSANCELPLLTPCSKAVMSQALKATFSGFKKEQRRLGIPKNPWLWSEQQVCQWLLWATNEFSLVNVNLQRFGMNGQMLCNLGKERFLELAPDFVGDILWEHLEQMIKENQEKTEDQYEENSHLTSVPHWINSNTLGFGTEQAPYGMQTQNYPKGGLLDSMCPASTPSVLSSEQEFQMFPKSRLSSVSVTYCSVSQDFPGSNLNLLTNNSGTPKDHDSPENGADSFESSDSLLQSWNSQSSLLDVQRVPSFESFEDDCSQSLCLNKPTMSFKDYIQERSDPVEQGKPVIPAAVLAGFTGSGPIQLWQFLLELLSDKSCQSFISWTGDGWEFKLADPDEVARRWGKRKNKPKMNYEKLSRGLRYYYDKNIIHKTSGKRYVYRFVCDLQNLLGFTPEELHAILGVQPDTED
As to conditions: protein: recombinant; tags: N-terminal GST; dsDNA, one strand shown. In outline: as §1

The target in assay [14] is T9, SPDEF (Homo sapiens, UniProt O95238 1-335).
T9 sequence: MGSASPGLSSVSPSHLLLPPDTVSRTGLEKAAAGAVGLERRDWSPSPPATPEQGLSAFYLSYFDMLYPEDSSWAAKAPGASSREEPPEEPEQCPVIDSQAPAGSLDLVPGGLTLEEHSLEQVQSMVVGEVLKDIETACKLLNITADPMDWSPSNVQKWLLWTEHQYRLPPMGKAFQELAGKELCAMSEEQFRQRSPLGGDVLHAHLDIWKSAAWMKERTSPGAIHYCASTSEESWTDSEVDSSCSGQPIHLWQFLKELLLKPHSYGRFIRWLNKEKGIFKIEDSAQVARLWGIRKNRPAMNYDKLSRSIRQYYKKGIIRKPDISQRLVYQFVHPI
As to conditions: protein: recombinant; tags: N-terminal GST; dsDNA, one strand shown. In a few lines:
as §1

Assay [15] deals with T10, ETV7 (Homo sapiens, UniProt Q9Y603 1-341).
T10 sequence: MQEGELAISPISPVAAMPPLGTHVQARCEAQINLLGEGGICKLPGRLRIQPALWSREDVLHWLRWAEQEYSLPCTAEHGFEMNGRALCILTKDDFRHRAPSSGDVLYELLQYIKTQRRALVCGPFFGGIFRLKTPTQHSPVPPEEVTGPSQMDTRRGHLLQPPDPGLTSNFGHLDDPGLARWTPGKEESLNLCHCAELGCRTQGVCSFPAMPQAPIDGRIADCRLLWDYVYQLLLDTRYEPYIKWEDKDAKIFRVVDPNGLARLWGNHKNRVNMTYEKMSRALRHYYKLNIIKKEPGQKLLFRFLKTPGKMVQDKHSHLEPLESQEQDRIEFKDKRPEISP
As to conditions: protein: recombinant; tags: N-terminal GST; dsDNA, one strand shown. In outline:
as §1

Assay [16] concerns the target T11, ELF5 (Homo sapiens, UniProt Q9UKW6-2 1-255).
T11 sequence: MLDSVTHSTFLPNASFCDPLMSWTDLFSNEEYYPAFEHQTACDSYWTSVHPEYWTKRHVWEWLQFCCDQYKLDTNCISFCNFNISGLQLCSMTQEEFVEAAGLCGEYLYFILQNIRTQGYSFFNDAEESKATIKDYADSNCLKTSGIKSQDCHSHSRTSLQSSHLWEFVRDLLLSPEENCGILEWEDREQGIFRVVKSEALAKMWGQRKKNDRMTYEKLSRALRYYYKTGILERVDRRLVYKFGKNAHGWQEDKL
The conditions noted are these: protein: recombinant; tags: N-terminal GST; dsDNA, one strand shown. In outline:
as §1

Assay [17] addresses T12, ETV3 (Homo sapiens, UniProt P41162-2 1-143).
T12 sequence: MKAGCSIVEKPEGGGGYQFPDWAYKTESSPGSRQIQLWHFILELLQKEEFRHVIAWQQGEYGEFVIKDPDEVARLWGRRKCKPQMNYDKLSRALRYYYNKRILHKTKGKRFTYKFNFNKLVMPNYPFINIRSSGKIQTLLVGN
The conditions noted are these: protein: recombinant; tags: N-terminal GST; dsDNA, one strand shown. In outline:
as §1

The target of assay [18] is ETV6 (Homo sapiens, UniProt P41212 1-452). The conditions noted are these: protein: recombinant; tags: N-terminal GST; dsDNA, one strand shown. In a few lines: as §1
Sequence of ETV6 (P41212 whole entry): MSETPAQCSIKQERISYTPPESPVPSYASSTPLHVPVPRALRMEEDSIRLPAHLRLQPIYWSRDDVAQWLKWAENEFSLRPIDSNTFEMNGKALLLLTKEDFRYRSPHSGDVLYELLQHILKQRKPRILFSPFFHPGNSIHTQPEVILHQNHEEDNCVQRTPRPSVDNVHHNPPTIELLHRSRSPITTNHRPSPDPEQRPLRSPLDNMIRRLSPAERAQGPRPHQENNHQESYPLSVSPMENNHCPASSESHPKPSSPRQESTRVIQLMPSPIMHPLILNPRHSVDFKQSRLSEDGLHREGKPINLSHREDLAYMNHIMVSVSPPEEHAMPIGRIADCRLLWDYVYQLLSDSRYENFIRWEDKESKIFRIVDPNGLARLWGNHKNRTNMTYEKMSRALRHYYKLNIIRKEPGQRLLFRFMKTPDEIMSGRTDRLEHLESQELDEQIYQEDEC

Sequence of HSF1 (Q00613 whole entry): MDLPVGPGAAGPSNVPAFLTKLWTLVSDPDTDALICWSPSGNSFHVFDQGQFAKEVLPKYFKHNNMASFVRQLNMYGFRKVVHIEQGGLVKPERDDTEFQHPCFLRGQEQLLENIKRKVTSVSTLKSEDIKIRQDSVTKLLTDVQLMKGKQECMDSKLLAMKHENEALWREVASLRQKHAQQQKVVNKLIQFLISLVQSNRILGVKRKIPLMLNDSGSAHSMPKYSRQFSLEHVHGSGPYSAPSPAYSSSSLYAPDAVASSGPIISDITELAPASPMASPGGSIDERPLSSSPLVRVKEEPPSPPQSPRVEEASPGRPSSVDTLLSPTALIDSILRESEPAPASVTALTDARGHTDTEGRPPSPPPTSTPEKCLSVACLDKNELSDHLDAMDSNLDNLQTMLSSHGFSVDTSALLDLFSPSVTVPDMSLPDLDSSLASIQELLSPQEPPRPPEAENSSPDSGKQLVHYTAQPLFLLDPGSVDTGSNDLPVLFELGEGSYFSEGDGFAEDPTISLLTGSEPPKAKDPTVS
Sequence of ETV5 (P41161 whole entry): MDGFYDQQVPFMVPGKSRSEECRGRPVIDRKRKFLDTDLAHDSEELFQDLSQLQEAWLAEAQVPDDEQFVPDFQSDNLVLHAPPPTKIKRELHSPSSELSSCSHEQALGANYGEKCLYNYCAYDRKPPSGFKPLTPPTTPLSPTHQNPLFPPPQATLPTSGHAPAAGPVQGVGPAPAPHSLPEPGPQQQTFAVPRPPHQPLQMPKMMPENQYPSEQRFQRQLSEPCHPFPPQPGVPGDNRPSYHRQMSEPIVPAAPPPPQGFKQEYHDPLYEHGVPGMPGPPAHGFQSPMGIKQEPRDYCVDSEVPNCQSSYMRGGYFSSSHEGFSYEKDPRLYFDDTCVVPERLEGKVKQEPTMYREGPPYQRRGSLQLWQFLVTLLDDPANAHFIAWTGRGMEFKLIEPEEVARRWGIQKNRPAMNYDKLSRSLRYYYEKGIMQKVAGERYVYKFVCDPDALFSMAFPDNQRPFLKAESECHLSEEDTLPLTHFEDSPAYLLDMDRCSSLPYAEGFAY
Sequence of CRX (O43186 whole entry): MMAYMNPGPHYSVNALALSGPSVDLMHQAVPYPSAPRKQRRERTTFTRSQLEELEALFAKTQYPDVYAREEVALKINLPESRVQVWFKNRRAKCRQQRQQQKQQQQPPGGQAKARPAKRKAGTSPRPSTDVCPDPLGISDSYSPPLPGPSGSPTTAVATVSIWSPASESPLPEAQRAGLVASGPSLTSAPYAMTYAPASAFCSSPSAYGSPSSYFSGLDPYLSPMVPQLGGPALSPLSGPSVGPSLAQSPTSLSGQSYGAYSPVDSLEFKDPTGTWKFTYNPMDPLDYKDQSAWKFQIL
Sequence of ELF4 (Q99607 whole entry): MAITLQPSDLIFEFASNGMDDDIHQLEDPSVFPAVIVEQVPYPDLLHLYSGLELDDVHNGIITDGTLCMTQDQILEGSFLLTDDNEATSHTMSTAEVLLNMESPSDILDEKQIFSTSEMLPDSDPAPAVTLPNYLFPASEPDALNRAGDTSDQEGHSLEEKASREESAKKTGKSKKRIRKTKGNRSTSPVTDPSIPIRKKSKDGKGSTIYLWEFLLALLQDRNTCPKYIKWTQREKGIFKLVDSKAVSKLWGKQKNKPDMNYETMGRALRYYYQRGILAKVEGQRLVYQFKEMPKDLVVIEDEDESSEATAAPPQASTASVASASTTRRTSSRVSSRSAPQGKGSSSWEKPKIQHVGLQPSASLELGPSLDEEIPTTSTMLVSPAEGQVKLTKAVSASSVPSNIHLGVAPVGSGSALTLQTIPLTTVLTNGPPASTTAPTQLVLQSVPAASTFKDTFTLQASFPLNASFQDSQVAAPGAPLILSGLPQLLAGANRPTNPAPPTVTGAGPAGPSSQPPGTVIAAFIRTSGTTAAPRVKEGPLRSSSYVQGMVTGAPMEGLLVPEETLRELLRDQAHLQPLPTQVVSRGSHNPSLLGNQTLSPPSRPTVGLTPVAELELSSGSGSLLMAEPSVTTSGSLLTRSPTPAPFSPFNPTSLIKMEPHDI

TGCTTT: the binding signal is 1.05 fold enrichment (6-mer frequency, TF over GST control) in [1]; 1.05 fold enrichment (6-mer frequency, TF over GST control) in assay [2]; 1.05 fold enrichment (6-mer frequency, TF over GST control) in assay [3]; 1.16 fold enrichment (6-mer frequency, TF over GST control) in assay [4]; 1.14 fold enrichment (6-mer frequency, TF over GST control) in [5]; 1.23 fold enrichment (6-mer frequency, TF over GST control) in [6]. For the same sequence, the binding signal in assay [7] was 1.12 fold enrichment (6-mer frequency, TF over GST control); in assay [8] it was 1.05 fold enrichment (6-mer frequency, TF over GST control); in assay [9], 1.09 fold enrichment (6-mer frequency, TF over GST control); in [10], 1.06 fold enrichment (6-mer frequency, TF over GST control); in assay [11], 1.29 fold enrichment (6-mer frequency, TF over GST control); in assay [12], 1.11 fold enrichment (6-mer frequency, TF over GST control). Besides, the binding signal in [13] is 1.07 fold enrichment (6-mer frequency, TF over GST control); in [14] it was 1.02 fold enrichment (6-mer frequency, TF over GST control); in [15], 1.19 fold enrichment (6-mer frequency, TF over GST control); in [16], 1.15 fold enrichment (6-mer frequency, TF over GST control); in assay [17], 1.14 fold enrichment (6-mer frequency, TF over GST control); in assay [18], 1.1 fold enrichment (6-mer frequency, TF over GST control).
